Assay outcomes: PubChem BioAssay, National Center for Advancing Translational Sciences (NCATS)
L3MBTL1 inh: qHTS Assay for the Inhibitors of L3MBTL1; Lethal(3)malignant brain tumor-like protein 1 (Homo sapiens), Q9Y468; AlphaScreen L3MBTL1–H3K9me1 peptide binding; actives 0.66% (n = 230,000); Potency, µM (titrated, usually from 57.1 µM), for the others: at the highest dose activity, negative = inhibition, hits mostly inhibitors; also: nearly all actives have a fitted effect of over 60% in size
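L3MBTL1 50 nM + b-AHA-H3(1-15)K9me1 75 nM, 30 min RT; compound added, 30 min RT; streptavidin donor/Ni-chelate acceptor beads 10 ug/mL each final, 30 min RT dark; AlphaScreen read.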
APE1 inh-1: qHTS Assay for Inhibitors of the Human Apurinic/apyrimidinic Endonuclease 1 (APE1); actives 0.35% (n = 350,000); Potency, µM (series often up to 65.8 µM), without a hit: at the top dose activity change, negative = inhibition, actives largely listed as inhibitors; recombinant APE1, TAMRA/BHQ-2 abasic DNA cleavage fluorescence;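 also: plate controls were vehicle for no effect and reference inhibitor for full effect; nearly all actives have a fitted effect of over 55% in size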
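Measures dequenching upon AP-site incision of a 5'-TAMRA/3'-BHQ-2 THF-containing duplex, 50 nM; human APE1 0.75 nM after 15 min room-temperature exposure to compound; kinetic three-point read at one-minute spacing.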
RECQ1 inh-1: qHTS Assay for Inhibitors of RecQ-Like Dna Helicase 1 (RECQ1) | ATP-dependent DNA helicase Q1 (Homo sapiens), P46063 | Potency, µM (top dose mostly 57.3 µM), for inactives: at the highest dose activity, negative = inhibition, most hits filed as inhibitors | AID 2549, 2010 | RECQ1 DNA unwinding, red fluorescence kinetic read | actives 0.54% (n = 240,000);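 also: plate controls were vehicle for no effect and no enzyme for full effect; nearly all actives have a fitted effect of over 30% in size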
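RECQ1T1 50 nM; forked duplex (20 bp + 30-nt ss tails) 200 nM, ATP 2 mM final; pH 8.0, 2 mM MgCl2, 2.5 ug/ml poly(dI-dC); 15 min compound preincubation; discontinuous kinetic read over 2 h at RT.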
KDM4E inh: qHTS Assay for Inhibitors of Human Jumonji Domain Containing 2E (JMJD2E). JMJD2E catalytic domain, FDH-coupled NADH fluorescence (FDH is formaldehyde dehydrogenase). Potency, µM (highest dose often 57.1 µM), for inactives: at the highest dose activity change, negative = inhibition, most hits filed as inhibitors. actives 1.6% (n = 230,000). AID 2147, 2009; active = well fitted inhibition curve with a large enough effect, not every such curve was filed as active; inconclusive = small, poorly fitted or top-dose-only effect, or another doubt; inactive = no such curve, though single readings can be large or run the other way;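 also: 0% = wells with enzyme and -100% = buffer wells without enzyme; nearly all actives have a fitted effect of over 50% in size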
BLM inh: qHTS Assay for Inhibitors of Bloom's syndrome helicase (BLM). recombinant BLM DNA unwinding, fluorescence dequenching. AID 2528, 2010. actives 0.2% (n = 350,000). Potency, µM (doses to about 56.1 µM), inactives show at the top dose activity change, negative = inhibition, actives largely listed as inhibitors. RecQ-like DNA helicase BLM (Homo sapiens), P54132;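 also: plate controls were vehicle for no effect and no enzyme for full effect; nearly all actives have a fitted effect of over 35% in size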
TDP1 inh: qHTS Assay for Inhibitors of Tyrosyl-DNA Phosphodiesterase (TDP1); AID 485290, 2010; actives 0.28% (n = 350,000); recombinant TDP1, AlphaScreen DNA substrate cleavage; Potency, µM (doses to about 130 µM), for the others: at the top dose activity change, negative = inhibition, most hits filed as inhibitors; also: nearly all actives have a fitted effect of over 40% in size
Target sequence (Q9NUW8 whole entry, looked up): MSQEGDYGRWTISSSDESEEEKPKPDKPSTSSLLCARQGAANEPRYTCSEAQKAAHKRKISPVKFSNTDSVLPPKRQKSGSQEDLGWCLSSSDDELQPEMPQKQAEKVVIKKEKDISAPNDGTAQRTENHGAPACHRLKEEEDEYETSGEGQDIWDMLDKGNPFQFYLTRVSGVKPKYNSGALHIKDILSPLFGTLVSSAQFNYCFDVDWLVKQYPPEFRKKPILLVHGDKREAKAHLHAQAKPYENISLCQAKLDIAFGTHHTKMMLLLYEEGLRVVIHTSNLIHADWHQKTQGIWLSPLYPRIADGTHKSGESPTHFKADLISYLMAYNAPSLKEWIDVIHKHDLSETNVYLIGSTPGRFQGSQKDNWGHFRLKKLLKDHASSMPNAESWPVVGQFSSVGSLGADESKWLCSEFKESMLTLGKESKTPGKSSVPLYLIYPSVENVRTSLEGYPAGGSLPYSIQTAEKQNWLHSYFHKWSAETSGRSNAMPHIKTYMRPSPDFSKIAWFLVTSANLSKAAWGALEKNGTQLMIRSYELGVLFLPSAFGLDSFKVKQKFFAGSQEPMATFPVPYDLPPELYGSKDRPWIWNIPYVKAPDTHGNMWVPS
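Enzyme-compound mixtures sat 15 min at room temperature, followed by a 5 min reaction with 15 nM final substrate and 10 min with AlphaScreen beads. Recombinant human Tdp1 was used at 1 nM final.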
APE1 dye cs: Counterscreen for APE1 Inhibitors: Fluorescent Dye Displacement Assay | actives 7% (n = 480) | DNA fluorescent dye displacement counterscreen, fluorescence | Potency, µM (top dose mostly 28.5 µM), without a hit: at the top dose activity change, negative = inhibition, usual class: inhibitors | shares compounds with APE1 inh-1;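 also: loss of thiazole orange fluorescence as the dye is displaced from duplex DNA; 0% = ThO with dsDNA and no compound and -100% = ThO without dsDNA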
EndoIV counter: Counterscreen for APE1 Inhibitors: qHTS Assay for Inhibitors of Endonuclease IV | shares compounds with APE1 inh-1 | E. coli Endo IV, fluorogenic AP-site DNA cleavage | Potency, µM (doses to about 27.1 µM), without a hit: top-dose activity change, negative = inhibition, usual class: inhibitors | actives 4% (n = 560) | AID 2565, 2010;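 also: plate controls were uninhibited enzyme wells for no effect and no enzyme buffer wells for full effect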
APE1 inh-2: Confirmation qHTS Assay for Inhibitors of the Human Apurinic/apyrimidinic Endonuclease 1 (APE1); purified APE1, fluorogenic abasic-site DNA cleavage; Potency, µM (top dose mostly 57.1 µM), for the others: at the top dose activity change, negative = inhibition, actives largely listed as inhibitors; shares compounds with APE1 inh-1; AID 2572, 2010; actives 44% (n = 750); also: nearly all actives have a fitted effect of over 30% in size
APE1 FP: qHTS FP-Based Assay for Inhibitors of the Human Apurinic/apyrimidinic Endonuclease 1 (APE1); APE1 binding to TAMRA-labelled double-stranded DNA, fluorescence polarization displacement; Potency, µM (top dose mostly 28.5 µM), inactives show at the highest dose activity, negative = inhibition, hits mostly inhibitors; AID 2573, 2010; shares compounds with APE1 inh-1; actives 7% (n = 480)
RECQ1 inh conf: Confirmation qHTS Assay for Inhibitors of RecQ-Like Dna Helicase 1 (RECQ1) | shares compounds with RECQ1 inh-1 | RECQ1 helicase DNA unwinding, fluorescence | Potency, µM (series often up to 229 µM), for the others: at the highest dose activity change, negative = inhibition, usual class: inhibitors | actives 28% (n = 610) | AID 2708, 2010; also: nearly all actives have a fitted effect of over 45% in size
RECQ1 ADP FP: Counterscreen for RECQ1 Inhibitors: ADP Fluorescence Polarization Displacement Assay | Potency, µM (top dose mostly 228 µM), without a hit: at the highest dose activity change, negative = inhibition, hits mostly inhibitors | ADP fluorescence polarization displacement counterscreen | actives 27% (n = 530) | shares compounds with RECQ1 inh-1; also: nearly all actives have a fitted effect of over 45% in size
RECQ1 inh-2: Confirmation qHTS Assay for Inhibitors of RecQ-Like Dna Helicase 1 (RECQ1) - Round 2 Cherry Picks; recombinant RECQ1 DNA unwinding, red fluorescence; Potency, µM (highest dose often 119 µM), for the others: at the top dose activity, negative = inhibition, most hits filed as inhibitors; shares compounds with RECQ1 inh-1; actives 15% (n = 1,100); also: nearly all actives have a fitted effect of over 50% in size
Active calls of the source: *; i = inactive; ? = inconclusive; . = no result shown; [ ] = another dose, or the depositor's remark. The sample as a whole holds a higher share of hits than the screen did. Unless noted, calls follow the shape of the dose curve; as a rule, active = well fitted curve in the direction sought with a large enough effect; inconclusive = small, poorly fitted or top-dose-only effect, or another doubt; inactive = no such curve, though single readings can be large; an effect the other way counts as inactive or inconclusive. Unless noted, % is scaled to controls: 0 for no effect and ±100 for the full control effect; potency is read from the fitted curve at half-maximal effect.

SMILES	L3MBTL1 inh	APE1 inh-1	RECQ1 inh-1	KDM4E inh	BLM inh	TDP1 inh	APE1 dye cs	EndoIV counter	APE1 inh-2	APE1 FP	RECQ1 inh conf	RECQ1 ADP FP	others
Cc1cc(C)c(C(=O)/C=C/c2cccc3ccccc23)c(=O)[nH]1	-8%	12%	-11%	-1%	-7%	8%	.	.	.	.	.	.
O=C(O)c1cc(O)c2c(c1)[C@H]([C@H]1c3cc(C(=O)O)cc(O)c3C(=O)c3c(O[C@@H]4OC(CO)C(O)C(O)C4O)cccc31)c1cccc(O[C@@H]3OC(CO)C(O)C(O)C3O)c1C2=O (stereo not given in full)	.	.	2µM*	11µM*	3.2µM*	.	.	-30%[57.1 µM]	0.71µM*	.	2.8µM*	7.1µM*
COc1cccc(-c2nc(NCc3cccs3)c3ccccc3n2)c1	.	-13%	-15%	.	-13%	.	.	.	.	.	.	.
COC(=O)c1ccc(C(NC(=O)OCc2ccccc2)/C(=C/[C@@H](C)C(=O)N(C)Cc2ccccc2)c2cccnc2)cc1 (stereo not given in full)	.	-11%	-1%	-7%	-10%	10%	.	.	.	.	.	.
CCN(CC)CCCC(C)Nc1c2ccc(Cl)cc2nc2ccc(OC)cc12 (stereo not given)	.	28µM*	?	?	-6%	11%	.	7.9µM*	16µM*	.	32µM*	6.3µM*
O=C1C=CC2=C3c4cc(O)c(O)cc4CC3(O)COC2=C1O (stereo not given)	.	0.11µM*	1.3µM*	2µM*	16µM*	?	?	70%[57.1 µM]	1.4µM*	18µM*	11µM*	3.2µM*
Cc1ccc(C)c(-c2nc3ccc(N)cc3[nH]2)c1	-5%	0%	?	?	-6%	7%	.	.	.	.	16%[114 µM]	?
Nc1nc(N)nc(-c2cc(O)ccc2O)n1	1%	-10%	.	.	.	-1%	.	.	.	.	.	.
COc1c(O)cc2c(=O)oc3c(OC)c(O)cc4c(=O)oc1c2c34	.	1.3µM*	3.2µM*	7.1µM*	14µM*	.	6.3µM*	108%	0.45µM*	17%	.	.	RECQ1 inh-2=0.79µM*
Cc1c(Cl)cccc1N=Cc1ccc([N+](=O)[O-])s1	?	?	?	22µM*	-9%	2%	?	3%	-8%[24.4 µM]	10%	.	.	RECQ1 inh-2=?
CC1=NN(c2ccc(Cl)c(C(=O)O)c2)C(=O)/C1=C\c1ccc(-c2ccc(C(=O)O)cc2)o1	.	25µM*	?	?	-4%	79µM*	?	10%	13µM*	1%	.	.	RECQ1 inh-2=?
CCC1(CC)NC(=O)N(CC(=O)Nc2sc3c(c2C(N)=O)CCC3)C1=O	.	18µM*	22µM*	?	-19%	.	-12%	?	?	?	45µM*	?	RECQ1 inh-2=?
CCOC(=O)C1CCc2sc(N)c(C#N)c21 (stereo not given)	-2%[11.4 µM]	?	25µM*	?	-6%	11%	-4%	0%	-8%[24.4 µM]	?	11%[114 µM]	-1%[91.9 µM]
CCOC(=O)c1cc(-c2ccc(OC)cc2)nn1-c1ccccc1C(=O)O	?	2.5µM*	7.9µM*	-21%	-18%	7.9µM*	.	.	40µM*	.	?	49%[91.9 µM]	RECQ1 inh-2=?
Clc1ccc(/C=N/N2CCN(Cc3ccccc3)CC2)cc1	-21%	-4%	.	.	4%	.	.	.	.	.	.	.
COC/C=C/C1=CC2=CC(=O)C(C)(OC(=O)c3cnc4ccccc4n3)C(=O)C2=CN1CCOC (stereo not given)	.	-1%[12.4 µM]	i[11.5 µM]	-2%[11.4 µM]	-9%[12.4 µM]	7%[12.3 µM]	.	.	.	.	.	.
COc1ccc(-n2c(=O)c(-c3cccs3)nc3cnc(N4CCNCC4)nc32)cc1	.	?	?	.	-21%	.	.	.	.	.	.	.	RECQ1 inh-2=-27%
Cc1ccc(S(=O)(=O)Nc2csc(C)c2C(=O)O)cc1	7.9µM*	11µM*	?	-4%	-2%	.	-7%	-1%	?	?	.	.	RECQ1 inh-2=?
